# From PubChem BioAssay (NCI)
# The panel holds about 83,000 compounds, 20% with a hit somewhere; the sample as a whole holds those more often.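 Compound tested at a single concentration for 48 hours in 96-well plates; a percent growth value below 10 was scored as active.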 Unmarked numbers belong to inactive results. The source made the active and inactive calls.
# Assays:
# Assay in all cases: NCI-60 one-dose screen, 48 h (100 = growth as untreated, 0 = no growth, -100 = all killed)
# Settings in all cases: 10 µM unless noted
# [1] = test system: HCT-15 colon
# [2] = test system: HT29 colon
# [3] = test system: SNB-75 CNS
# [4] = test system: SNB-19 CNS
# [5] = test system: U251 CNS
# [6] = test system: PC-3 prostate
# [7] = test system: UACC-62 melanoma
# [8] = test system: LOX IMVI melanoma
# [9] = test system: SK-MEL-28 melanoma
# [10] = test system: SK-MEL-2 melanoma
# [11] = test system: EKVX NSCLC
# [12] = test system: SN12C renal
# [13] = test system: UO-31 renal
# [14] = test system: TK-10 renal
# [15] = test system: ACHN renal
# [16] = test system: CAKI-1 renal
# [17] = test system: CCRF-CEM leukemia
# [18] = test system: MOLT-4 leukemia
# [19] = test system: A498 renal
Compound,growth [1],growth [2],growth [3],growth [4],growth [5],growth [6],growth [7],growth [8],growth [9],growth [10],growth [11],growth [12],growth [13],growth [14],growth [15],growth [16],growth [17],growth [18],growth [19]
COc1ccc(/C=N/C2=C(C#N)C(c3ccc(N(C)C)cc3)c3ccc4ccccc4c3O2)cc1 (stereo unspecified),38.7%,48.4%,-7.87% (active),68%,71.1%,52.5%,48.3%,37.3%,74.4%,62.6%,61.3%,72.3%,46.5%,132%,66%,19.6%,63.1%,54.4%,–
CCN1CCN(c2nc(NCCNc3ccnc4cc(Cl)ccc34)c3ccccc3n2)CC1,7.08% (active),-14.1% (active),44.7%,14.4%,-16.7% (active),24.7%,-87.9% (active),-62.9% (active),-60.1% (active),-71.4% (active),53.3%,-5.71% (active),-75.2% (active),-19.4% (active),-25.7% (active),–,-12.8% (active),6.3% (active),77.1%
COc1ccc(/C=C/c2nc(-c3n[nH]c(=O)n3-c3ccccc3)c3ccccc3n2)cc1,93.8%,101%,81.7%,96.7%,99.5%,95.9%,87.2%,97.2%,106%,99.2%,94.6%,91.5%,79.8%,108%,102%,84%,90%,95%,–
CC1=C[C@H]2c3c(c(O)c(O)c4oc5ccccc5c(=O)c34)[C@H](c3cc(O)c(O)c4oc5ccccc5c(=O)c34)[C@H]2C(C)(C)C1,13.7%,14.8%,-29.7% (active),13.8%,5.08% (active),5.67% (active),-65.5% (active),-78.9% (active),18.3%,0.0517% (active),18.7%,7.6% (active),-74% (active),23.1%,6.36% (active),-24.7% (active),5.39% (active),2.9% (active),–
CCOC(=O)c1cc(C(=O)c2ccc(O)c(O)c2)n2ccc(-c3ccn4c(C(=O)c5ccc(O)c(O)c5)cc(C(=O)OCC)c4c3)cc12,88%,96%,87.3%,93.9%,97%,89.1%,97.9%,89%,113%,103%,94.9%,94.7%,63.4%,83.3%,97.4%,–,84.5%,63.3%,96.6%
CCN1CCN(c2nc(NCCCNc3ccnc4cc(Cl)ccc34)c3ccccc3n2)CC1,25.8%,-16% (active),57%,16.5%,-26.7% (active),37%,-75.6% (active),-69.3% (active),-66.4% (active),-10.5% (active),63.1%,48.2%,-5.29% (active),42.3%,5.28% (active),–,12.2%,13.6%,81%
CCCOc1cc2ccccc2cc1C(=O)Nc1nc(N)c2c(ccc3nccc32)[nH]1,-44.7% (active),-63.3% (active),-90.3% (active),-76.4% (active),-83.5% (active),-27.9% (active),-81% (active),-73.7% (active),-84.9% (active),-49.6% (active),-73.7% (active),-63.6% (active),-65% (active),-37.3% (active),-80.9% (active),-46.7% (active),-13% (active),-40.9% (active),-87.6% (active)
Cn1nc(N)c2cc([C@@H]3Nc4ccc5[nH]ncc5c4[C@H]4C5CCC(C5)[C@@H]34)ccc21 (stereo partly specified),17.9%,11.6%,-17.9% (active),29.5%,21.1%,17.4%,32.1%,38.8%,53.2%,46.6%,47.1%,50.7%,40.6%,80.4%,39.6%,40.9%,16.7%,20.1%,–
Cc1nn(-c2cc(=O)[nH]c3ccc(Cl)cc23)c(N)c1C#N,103%,110%,61.2%,108%,102%,95.6%,98.8%,92.9%,115%,100%,92.3%,102%,70.7%,133%,99%,85.8%,101%,110%,–
COc1cc(-c2nn(-c3ccc(C(=O)O)cc3)cc2C(=O)O)ccc1O,48.6%,110%,36.6%,58.4%,78.5%,66.9%,90%,44.4%,63.5%,88.1%,76.4%,81.4%,56.1%,122%,44.8%,–,67.9%,90%,97.9%
COc1ccc(/C=C\c2cc(OC)c(OC)c(OC)c2)cc1OC(=O)c1cccc(Cn2cc(CCOC(=O)[C@H](N)Cc3cn(C)c4ccccc34)nn2)c1,12.4%,8.6% (active),22.9%,31.2%,19.2%,18.8%,42.7%,22.3%,63.1%,51.1%,47.2%,38.5%,42.5%,79.6%,26.6%,34.4%,10.2%,6.32% (active),–
FC(F)(F)c1[nH]ncc1-c1nc2ccc3n[nH]c(C#Cc4cccnc4)c3c2c2c1CCCC2,36.1%,32.5%,-10.9% (active),59.9%,54.7%,47.1%,26.8%,33.6%,32.4%,65.8%,30.1%,37.9%,19.8%,46.4%,22.6%,-7% (active),25.2%,14.9%,–
CCN(CC)c1ccc2c(c1)Oc1nc(N)c(C#N)c(N)c1C2Sc1ccc(SC)cc1 (stereo unspecified),-14.3% (active),-76.6% (active),-54.9% (active),-64.1% (active),-92% (active),-28.5% (active),-14.4% (active),-96.9% (active),-9.16% (active),-59.6% (active),-3.97% (active),-13.4% (active),-79.8% (active),-35.7% (active),-46.5% (active),–,-15.5% (active),-10.7% (active),90%
CCOC(=O)c1c(C)oc2ncnc(N3CCN(C(=O)COc4ccc(SC)cc4)CC3)c12,95.8%,95.3%,83%,97.9%,87.5%,82.2%,86.8%,90.5%,110%,95.4%,88.1%,94.9%,74.4%,103%,93.5%,82.7%,91.5%,88.6%,–
CCCCn1c(-c2ccc(C(=O)O/N=C(\N)c3ccc4c(c3)OCO4)cc2)nc(-c2ccccc2)c1-c1ccccc1,19.4%,19.7%,-15.4% (active),58.8%,45%,42.5%,67.9%,-72.5% (active),76.9%,84.9%,51.8%,39.3%,-62.3% (active),37.1%,-85.8% (active),11.5%,-30% (active),7.23% (active),–
